Bioassay records deposited in PubChem by Broad Institute.
An excerpt weighted towards active compounds, which were near 1.4% of everything screened.
MLL AF4-AF9 inh: inhibitors of human MLL-AF4/AF9 interaction; P42568; inhibition, % at 10 µM; 350,000 compounds, 0.47% hits; AlphaScreen, biotin-AF4 peptide binding to FLAG-AF9;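 active = every replicate reaching a set inhibition limit, whatever the replicate mean, cut at about 25% in these data; inconclusive = mean inhibition reaches that limit but some replicates miss it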;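 note: 0% = plate neutral control median and 100% = total signal loss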
RAD52 anneal inh: blocks human RAD52 DNA annealing | 360,000 compounds, 0.46% hits | inhibition, % at 18.7 µM | recombinant RAD52 DNA annealing, FRET fluorescence | P43351;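 active = every replicate showing at least 50% inhibition; inconclusive = mean inhibition at least 50% but not in every replicate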
RAD54 branch: blocks human RAD54 Holliday junction branch migration; Q92698; 360,000 compounds, 0.14% hits; FAM/BHQ fluorescence; inhibition, % at 10.4 µM;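 active = mean normalized replicate activity at least 40 and at least half of replicates scoring 40 or more; inconclusive = only one of the two criteria met; inactive = mean below 40 and under half of replicates reaching 40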;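 note: 0% = median of neutral control wells and 100% = median of positive control wells; inhibitors cause a drop in the FAM fluorescence signal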
Target sequence (Q92698 whole entry, looked up): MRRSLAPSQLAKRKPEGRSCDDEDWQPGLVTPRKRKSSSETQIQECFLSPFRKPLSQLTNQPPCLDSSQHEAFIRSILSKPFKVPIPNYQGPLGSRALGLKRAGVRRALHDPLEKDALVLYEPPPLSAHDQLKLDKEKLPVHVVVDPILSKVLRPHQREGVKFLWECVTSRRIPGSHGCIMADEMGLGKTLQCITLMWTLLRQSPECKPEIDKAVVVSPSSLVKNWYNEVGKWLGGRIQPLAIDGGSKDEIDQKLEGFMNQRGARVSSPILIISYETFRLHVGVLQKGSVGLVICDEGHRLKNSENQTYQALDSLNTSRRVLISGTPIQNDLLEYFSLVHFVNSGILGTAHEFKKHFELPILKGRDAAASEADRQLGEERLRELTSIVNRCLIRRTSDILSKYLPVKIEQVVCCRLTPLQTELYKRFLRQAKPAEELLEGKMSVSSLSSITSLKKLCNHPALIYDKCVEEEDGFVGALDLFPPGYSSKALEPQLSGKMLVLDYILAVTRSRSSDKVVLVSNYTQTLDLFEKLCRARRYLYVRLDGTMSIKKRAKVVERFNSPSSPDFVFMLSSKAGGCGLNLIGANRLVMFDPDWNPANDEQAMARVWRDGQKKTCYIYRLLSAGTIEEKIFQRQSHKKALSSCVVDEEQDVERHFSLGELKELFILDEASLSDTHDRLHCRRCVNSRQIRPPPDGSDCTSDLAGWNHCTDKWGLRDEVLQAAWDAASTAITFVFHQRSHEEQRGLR
ERAP1 HTS inh: inhibitors of human ERAP1 aminopeptidase | Q9NZ08 | recombinant ERAP1, Leu-AMC fluorescence, 60 min | inhibition, % at 10.7 µM | 340,000 compounds, 0.15% hits | AID 652197;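 active = mean replicate inhibition of at least 30%, or all replicates individually reaching that 30% level; inactive = mean below 30% and not every replicate reaching it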;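 note: 0% = neutral control wells and 100% = L-leucinethiol positive control wells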
INS-1E GSIS act: primary screen for activators of insulin secretion dependent on glucose, INS-1E cells, GLuc reporter luminescence; activation, % at 16.6 µM; 370,000 compounds, 0.61% hits; INS-1E GLuc reporter insulin secretion, 2-3 h;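 active = lowest replicate activation of at least 40%, so every replicate reaches that level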;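 note: 0% = median of neutral control wells and 100% = median of IBMX positive control wells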
PGC1a acetyl inh: PGC1a acetylation modulation, inhibitor mode. 350,000 compounds, 0.17% hits. U2OS PGC1a acetylation, AlphaScreen anti-acetyl-lysine; with virally co-expressed GCN5 acetyltransferase. inhibition, % at 15.6 µM;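 active = every replicate shows inhibition of at least 40%; inconclusive = mean inhibition at least 40% but some replicate below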;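 note: 0% = neutral control wells and 100% = positive control wells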
Active calls of the source: *; ? = inconclusive; . = not tested or not shown.

SMILES | MLL AF4-AF9 inh | RAD52 anneal inh | RAD54 branch | ERAP1 HTS inh | INS-1E GSIS act | PGC1a acetyl inh
C[C@@H]1CCCCO[C@H](CN(C)C(=O)Nc2ccc(F)cc2)[C@@H](C)CN([C@H](C)CO)C(=O)c2cc(NC(=O)Nc3ccccc3)ccc2O1 | 43* | 17 | -7 | -2 | 7 | -1
C[C@H](CO)N1C[C@H](C)[C@@H](CN(C)Cc2ccccc2)Oc2ccc(NS(C)(=O)=O)cc2CC1=O | 4 | -2 | 3 | 0 | 12 | 5
CC(C)NC(=O)N[C@H]1CC[C@@H](CCNC(=O)C2CCCC2)O[C@H]1CO | 0 | -3 | . | 1 | 1 | 3
COc1ccc(Nc2nc(N3CCN(S(C)(=O)=O)CC3)nc3ccccc23)c(OC)c1 | -4 | 0 | 10 | -1 | 4 | -9
C[C@@H]1CN([C@H](C)CO)C(=O)c2cc(N(C)C)ccc2O[C@@H]1CN(C)Cc1ccccc1 | -1 | -6 | -3 | 0 | -5 | -10
CO[C@H]1CN(C)C(=O)c2cc(NC(=O)c3ccc(Oc4ccccc4)cc3)ccc2OC[C@@H](C)NC[C@H]1C | 9 | 41 | 16 | -2 | 11 | -49
C[C@@H]1CN([C@@H](C)CO)C(=O)Cc2cc(N(C)C)ccc2O[C@@H]1CN(C)Cc1ccc(Cl)c(Cl)c1 | 43* | 1 | -8 | 1 | . | -19
O=C(Nc1nonc1NC(=O)c1cccs1)c1cccs1 | -2 | -23 | . | -1 | 133* | .
NC1(C(=O)O)CSSC1 | 48* | -8 | . | -1 | -28 | .
CNC(=O)C[C@@H]1CC[C@@H]2[C@@H](COc3ccc(NC(=O)Nc4c(C)noc4C)cc3C(=O)N2C)O1 | . | . | 6 | . | -5 | 2
Cc1ccccc1CSCc1ccc(C(=O)NCCCN2CCOCC2)o1 | 4 | -17 | -3 | 1 | 46* | -5
COc1ccc(S(=O)(=O)Nc2ccc3c(c2)C(=O)N([C@H](C)CO)C[C@@H](C)[C@H](CN(C)C(=O)Nc2ccccc2)OCCCC[C@H](C)O3)cc1 | . | . | . | . | -18 | .
CCC(CC)CN1CCN=C1Nc1ccccc1 | 2 | -11 | 0 | -7 | 59* | 6
Fc1ccc(CNC(=S)NCc2ccc(F)cc2)cc1 | 1 | -16 | . | -1 | -28 | 87*
O=C(c1cccs1)c1coc2ccc(O)c(CN3CCOCC3)c12 | . | 9 | 9 | 0 | 65* | .
Cc1ccccc1-c1ccc([C@@H]2[C@@H](CO)N3CCCCN(S(=O)(=O)Cc4ccccc4)C[C@H]23)cc1 | 6 | 63* | 3 | 0 | -5 | -15
Cc1c(/C(O)=C2\C(=O)C(=O)N(CCCN(C)C)C2c2ccccc2)cnn1-c1ccccc1 (stereo not drawn) | -2 | -6 | . | -1 | 12 | 82*
Cc1ccc(S(=O)(=O)N(Cc2cccnc2)Cc2cc3ccccc3[nH]c2=O)cc1 | 29* | -5 | -2 | -3 | 8 | -9
CCOC(=O)NC(=O)COC(=O)CNC(=O)c1ccc(OCC)c(OCC)c1 | -5 | -8 | . | -4 | 46* | .
O=C(CCn1ccc2cc(S(=O)(=O)N3CCCC3)ccc21)NCc1cccc(F)c1 | 0 | -1 | 4 | 1 | 44* | -2
CC(=O)c1cccc(-c2csc3ncnc(Sc4nnnn4C)c23)c1 | -2 | -12 | 2 | -1 | 42* | .
O=C1N/C(=N\N=C\c2cccs2)SC1Cc1ccc(Cl)cc1 (stereo not drawn) | -16 | -2 | 0 | 5 | -1 | 4
CO[C@@H]1CN(C)C(=O)c2cc(NC(C)=O)ccc2OC[C@@H](C)N(C(=O)c2ccccn2)C[C@@H]1C | -15 | 8 | -1 | 3 | 5 | 2
CN1CCN(/N=C/c2ccc(N(C)c3ccccc3)cc2)CC1 | 5 | -17 | 3 | -4 | 5 | -3
CCCCSc1nnc(C)c(=O)[nH]1 | 4 | 10 | -1 | 4 | 5 | -1
SMILES | MLL AF4-AF9 inh | RAD52 anneal inh | RAD54 branch | ERAP1 HTS inh | INS-1E GSIS act | PGC1a acetyl inh
COc1ccc(S(=O)(=O)N2CCc3ccccc32)cc1C(=O)Nc1cccnc1 | 2 | -10 | 2 | 0 | 50* | -7
Cc1ccccc1S(=O)(=O)NCC[C@H]1CC[C@@H](NC(=O)Nc2cccc(Cl)c2)[C@H](CO)O1 | 1 | 15 | -8 | 0 | -19 | .
COc1ccc2c3c(n(C)c2c1)[C@H](CO)N(C(=O)c1ccc(F)cc1)CC31CCN(C(=O)c2ccc(F)cc2)CC1 | -1 | -5 | . | -6 | -13 | .
CCC(=O)N[C@@H]1C=C[C@@H](CC(=O)NCC2CC2)O[C@@H]1CO | -1 | 16 | . | 4 | -2 | -2
COc1ccc2c3c([nH]c2c1)[C@H](CO)N(C(=O)CN1CCOCC1)CC31CCN(C(C)=O)CC1 | -3 | . | . | . | 32 | -5
O=C(O)C1C2CC3C(OC(=O)C31)C2Cl (stereo not drawn) | . | . | . | . | 25 | -15
CC(CCc1ccccc1)NC(=O)c1ccccc1Cl (stereo not drawn) | 3 | -6 | 6 | -2 | 3 | .
C[C@@H]1CN([C@H](C)CO)C(=O)c2cc(NC(=O)Cc3ccccc3)ccc2O[C@@H](C)CCCCO[C@H]1CN(C)C(=O)Nc1cccc2ccccc12 | 2 | 1 | -2 | -2 | -5 | 7
N#C/C(=C\c1cn(Cc2ccccc2F)c2ccccc12)C(=O)NCc1ccco1 | . | . | . | . | 56* | .
O=C(O)/C=C\c1cccc(-n2nnnc2SCc2ccccc2F)c1 | -2 | -17 | -7 | -6 | 52* | -5
O=C(Nc1ccc(Cl)cc1)c1cc(S(=O)(=O)N2CCOCC2)cs1 | . | . | 13 | . | . | -9
COc1cc2c(cc1OC)CN(C(=O)[C@H]1[C@@H]3C(=O)O[C@@H](c4ccccc4)[C@@H](c4ccccc4)N3[C@@H](c3ccccc3OCCO)[C@]13C(=O)Nc1ccccc13)CC2 | 6 | -16 | 0 | 1 | . | .
CN(C)CC(=O)Nc1ccc2c(c1)[C@@H]1C[C@H](CC(=O)NCc3ccc4c(c3)OCO4)O[C@@H](CO)[C@@H]1O2 | . | . | . | . | -9 | -2
